# In the supplement of paper PMC7335073:
# Whole data set: some 4,100 sequences, median “relative CpG methylation activity (normalised to average over all NNNCGNNN flanks)” near 0.94, cut for the highest 2% near 1.9. Only a selection was taken, and the highest values are over-represented in it overall.
# Biological target: DNMT3B catalytic domain (mouse) (UniProt O88509)
# Experiment: relative CpG methylation activity (normalised to average over all NNNCGNNN flanks) (relative (1 = mean)); higher = more methylation of the central CpG
# Conditions: system: in vitro, murine catalytic domain; CpG state: hemimethylated substrate pool; residues: 558-859
# Protocol: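 Deep enzymology: a pool of dsDNA substrates with a central CpG flanked by 10 random nucleotides on each side was methylated by the murine DNMT3A or DNMT3B catalytic domain (0.8 mM SAM, 37 °C, 60 min). Methylation was then read out by hairpin ligation, bisulfite conversion and NGS. Values are the average methylation of each NNNCGNNN context (±3 flanks; the outer flanks are random and averaged over), normalised to the overall mean, so 1 = average activity.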
# Sequence of DNMT3B catalytic domain (mouse) (O88509 558-859): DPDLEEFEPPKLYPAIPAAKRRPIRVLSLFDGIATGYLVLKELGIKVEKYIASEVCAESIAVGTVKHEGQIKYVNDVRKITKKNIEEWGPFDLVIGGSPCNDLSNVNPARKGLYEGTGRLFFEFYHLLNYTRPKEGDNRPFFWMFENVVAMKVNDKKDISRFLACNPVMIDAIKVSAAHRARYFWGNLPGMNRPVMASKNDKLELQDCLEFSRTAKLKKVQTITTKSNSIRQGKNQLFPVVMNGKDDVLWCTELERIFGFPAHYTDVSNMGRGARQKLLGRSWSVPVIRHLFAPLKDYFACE
row,Sequence,relative CpG methylation activity
1,CCTCGGTT,1.13
2,CGTCGATA,1.84
3,GGTCGATT,1.49
4,GTACGGTA,1.61
5,TTCCGAGC,1.9
6,CGCCGTAG,0.147
7,ATACGGAA,1.32
8,TATCGGCC,2.01
9,CTACGGGG,1.9
10,TAGCGGGG,0.665
11,GTTCGGGC,1.53
12,CCACGATC,1.74
13,CAACGATC,1.94
14,TCACGCTT,1.36
15,TCTCGCGG,0.647
16,CCTCGAGT,1.5
17,AGTCGGCA,2.11
18,GATCGAAC,1.16
19,CAACGAGT,1.47
20,ACGCGTGA,0.523
21,CTACGGAG,1.52
22,ATCCGGTT,1.46

row,Sequence,relative CpG methylation activity
1,CTACGGTC,1.85
2,CTACGATG,1.83
3,GCTCGGGA,1.17
4,CATCGCTA,0.882
5,CTACGAGC,2.12
6,TTACGGGA,1.92
7,CAGCGACA,0.777
8,GTTCGGTC,1.15
9,ATACGGAG,1.21
10,AAGCGCCG,0.713
11,TTACGGTG,1.52
12,ATACGGTG,1.75
13,TCACGATA,1.76
14,GCACGGCA,1.79
15,TTACGTCC,1.93
16,TGACGCCT,1.11
17,CGCCGGTC,1.23
18,GTACGGGG,1.6
19,TACCGGCC,1.52
20,CAACGATG,1.43
21,ACACGGCC,1.94
22,TCACGAGG,1.7

row,Sequence,relative CpG methylation activity
1,GTACGGGC,1.63
2,AGACGGCG,1.94
3,CGTCGTGT,0.248
4,TTCCGATG,1.47
5,CTTCGAAA,1.57
6,GACCGGGT,1.03
7,CCACGGCA,1.74
8,GCACGAGC,1.79
9,CCTCGGAC,1.14
10,TTACGTAC,1.95
11,AGACGGTA,1.16
12,GATCGCTG,0.405
13,TTACGATG,1.53
14,GATCGATC,1.48
15,ATACGAGC,1.87
16,CTACGCTC,1.91
17,TCACGGCA,1.82
18,ACCCGCGA,0.371
19,GCTCGTCA,0.561
20,CCTCGAAT,1.3
21,CTACGGTA,1.81
